TDP1 cell noCPT: qHTS for Inhibitors of human tyrosyl-DNA phosphodiesterase 1 (TDP1): qHTS in cells in absence of CPT; DT40 Tdp1-/- hTDP1 cells, no CPT, ATP luminescence, 48 h; Potency, µM (series often up to 46.2 µM), actives largely listed as inhibitors; actives 15% (n = 420,000); AID 686978, 2013; further: nearly all actives have a fitted effect of over 55% in size
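Chicken DT40 Tdp1-/- cells stably complemented with human TDP1 were seeded at 400 cells/well with DMSO in place of 20 nM camptothecin. After compound pinning, cells grew at least 48 hr at 37 °C; viability read by CellTiter-Glo luminescence.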
DT40 TDP1 CPT: DT40-hTDP1 cell growth loss with CPT; actives 12% (n = 420,000); chicken DT40 Tdp1-/-;hTDP1 cells + 20 nM CPT, ATP luminescence, 48 h; AID 686979; Potency, µM (top dose mostly 46.2 µM), hits mostly inhibitors; further: nearly all actives have a fitted effect of over 55% in size
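Chicken DT40 Tdp1-/- cells complemented with human TDP1, 400 cells/well, exposed to compounds plus 20 nM camptothecin for at least 48 h at 37 C; viability read as ATP content by CellTiter-Glo luminescence.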
HT1080 IDH1KD tx: HT-1080 IDH1 knockdown cell toxicity (counter line); Potency, µM (top dose mostly 46.1 µM), most hits filed as cytotoxic; HT-1080 IDH1 knockdown viability, ATP luminescence, 48 h; actives 2% (n = 360,000)
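Cytotoxicity counter-line: IDH1KD HT-1080, 48 h, CellTiter-Glo. Curves classed by r2, magnitude and activity.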
HT1080-NT tox: kills 2HG-producing HT-1080-NT fibrosarcoma cells; HT-1080-NT fibrosarcoma viability, CellTiter-Glo ATP luminescence, 48 h; Potency, µM (titrated, usually from 46.1 µM), most hits filed as cytotoxic; actives 1.6% (n = 360,000); AID 686970;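 further: NT is the 2HG producing partner of a matched IDH1 knockdown line; nearly all actives have a fitted effect of over 55% in size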
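Fibrosarcoma NT cells, 750 per well in 5% FBS RPMI, were exposed to compound for 48 hours. Viability: CellTiter-Glo luminescence.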
IL1B secr inh: inflammasome signaling inhibition, IL-1 beta readout | THP-1 LPS/ATP IL-1B secretion, AlphaLISA, 16 h; stronger effect = lower value | activity change, % at 57.5 µM | actives 4.7% (n = 360,000); in the data active means activity change below about -50%; inconclusive means mostly about -30% to -49%
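THP-1 cells pretreated 1 hr with compounds (up to 57.5 uM final), then stimulated with LPS (250 ng/mL final) plus ATP (1.25 mM final); secreted IL-1B measured by AlphaLISA after 16 hr, decreased signal indicating inhibition.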
Large screens that a line does not name were inactive; ! = a repeat was not active. An excerpt weighted towards active compounds, which were near 19% of everything screened. Unless noted, the call rests on the fitted dose curve; in most records, active means well fitted curve in the direction sought with a large enough effect; inconclusive means small, poorly fitted or top-dose-only effect, or another doubt; inactive means no such curve, though single readings can be large; an effect the other way counts as inactive or inconclusive.

O=C(O)c1ccc(Oc2ccc(S(=O)(=O)c3ccc(C(=O)O)c(C(=O)O)c3)cc2)cc1	none
O=[N+]([O-])c1ccc(NCCCNS(=O)(=O)c2ccccc2)c(Cl)c1	TDP1 cell noCPT 16µM, DT40 TDP1 CPT inconclusive
CC1CCc2c(sc3ncnc(SCC(=O)N(C)C4CCS(=O)(=O)C4)c23)C1 (stereo not given)	TDP1 cell noCPT 18µM, DT40 TDP1 CPT inconclusive
CC1CCN(CCCNC(=O)c2cc(Sc3ccc(F)cc3)nc3ccccc23)CC1	TDP1 cell noCPT inconclusive, DT40 TDP1 CPT 23µM (no result: HT1080 IDH1KD tx, HT1080-NT tox, IL1B secr inh)
Cn1c(=O)c2c(nc(NCCCN3CCOCC3)n2Cc2cccc(Cl)c2)n(C)c1=O	TDP1 cell noCPT inconclusive, DT40 TDP1 CPT inconclusive
CCc1ccccc1-n1c(N)c(C(=O)OC)c2nc3ccccc3nc21	TDP1 cell noCPT inconclusive (no result: HT1080 IDH1KD tx, HT1080-NT tox, IL1B secr inh)
COCCn1c(SCc2ccc(C(=O)OC)o2)nc2ccccc2c1=O	TDP1 cell noCPT 21µM, DT40 TDP1 CPT inconclusive, HT1080-NT tox inconclusive
Cc1cc(NS(=O)(=O)c2ccc(NC(=O)COc3ccc(Br)cc3)cc2)nc(C)n1	TDP1 cell noCPT inconclusive, DT40 TDP1 CPT 14.6µM
C=C1CC2(OC1=O)c1ccccc1CCc1ccccc12	TDP1 cell noCPT 2.9µM, DT40 TDP1 CPT 4.6µM, HT1080 IDH1KD tx 5.8µM, HT1080-NT tox inconclusive, IL1B secr inh -102
CCS(=O)(=O)N1CCC(c2nc(-c3ccc(C(F)(F)F)cc3)no2)CC1	TDP1 cell noCPT 14.1µM, DT40 TDP1 CPT 8.91µM
C=CCn1c(=O)c2c(nc(-n3nc(C)cc3C)n2C)n(C)c1=O	none
Cc1ccc(Cl)cc1N1CCN(C(=O)C2CCN(S(=O)(=O)Cc3ccccc3)CC2)CC1	TDP1 cell noCPT 13µM, DT40 TDP1 CPT 4.1µM (no result: HT1080 IDH1KD tx, HT1080-NT tox, IL1B secr inh)
CCN(CC)C(=O)Cn1cc(C(=O)C(=O)N(C)C2CCN(C)CC2)c2ccccc21	none
O=C(NNC(=O)c1ccccc1OCc1ccccc1Cl)c1csc(N2CCOCC2)n1	TDP1 cell noCPT inconclusive, DT40 TDP1 CPT inconclusive, HT1080 IDH1KD tx inconclusive
O=C(CSc1cn(CC(=O)N2CCCCC2)c2ccccc12)Nc1ccccc1	TDP1 cell noCPT inconclusive (no result: HT1080 IDH1KD tx, HT1080-NT tox, IL1B secr inh)
Cc1ccc(NC(=O)C(=O)NCC(c2cccnc2)N2CCN(Cc3ccccc3)CC2)cc1 (stereo not given)	TDP1 cell noCPT 18.4µM, DT40 TDP1 CPT 23.1µM (no result: HT1080 IDH1KD tx, HT1080-NT tox, IL1B secr inh)
COc1ccc(N(CC(=O)Nc2ccc(C)c(C)c2)S(=O)(=O)c2ccc(C)cc2)cc1OC	none (no result: HT1080 IDH1KD tx, HT1080-NT tox, IL1B secr inh)
CC(Sc1ccccc1)C(=O)N/N=C/c1ccccc1 (stereo not given)	TDP1 cell noCPT inconclusive
C=CCNC(=O)COc1ccc(S(=O)(=O)NC2CCCCC2)cc1	DT40 TDP1 CPT inconclusive
COc1ccc(C[C@H]2CN3C(=NC[C@H]3Cc3ccccc3)N2CCNC(=O)c2ccc(C)c(Br)c2)cc1	TDP1 cell noCPT 15µM, DT40 TDP1 CPT 21µM, HT1080 IDH1KD tx inconclusive, IL1B secr inh -52
CC1(C)Cc2ccccc2-c2nc3ccccc3c(=O)n21	TDP1 cell noCPT 12µM, DT40 TDP1 CPT inconclusive
CC1=C(C(=O)Nc2cccnc2)C(c2ccccc2)n2nc(SCc3ccccc3)nc2N1 (stereo not given)	none (no result: HT1080 IDH1KD tx, HT1080-NT tox, IL1B secr inh)
CCc1nnc(NC(=O)c2ccc(S(=O)(=O)N3CCc4ccccc4C3)cc2)s1	TDP1 cell noCPT inconclusive, DT40 TDP1 CPT inconclusive
Cc1ccc(Sc2ccc(N3CCCC(C(=O)Nc4ccc(F)cc4F)C3)nn2)cc1 (stereo not given)	TDP1 cell noCPT 18µM, DT40 TDP1 CPT 15µM (no result: HT1080 IDH1KD tx, HT1080-NT tox, IL1B secr inh)
Cc1sc2nc(CSCC(=O)NC3(C#N)CCCCC3)[nH]c(=O)c2c1C	TDP1 cell noCPT inconclusive, DT40 TDP1 CPT inconclusive
CC(=O)N1CCN(S(=O)(=O)c2cccc(C(=O)NNC(=O)COc3ccc(Cl)cc3C)c2)CC1	none
CC(C)CCNC(=O)CN(C(=O)Cn1nnc(-c2ccccc2F)n1)c1cccc2c1CCCC2	IL1B secr inh inconclusive
O=C(NCCSc1ccccc1)c1ccccc1	none
CCc1cccc(NS(=O)(=O)c2csc(C(N)=O)c2)c1	TDP1 cell noCPT 15µM
COCCCn1c(C(=O)Nc2ccc3c(c2)OCO3)cc2c(=O)n3ccccc3nc21	TDP1 cell noCPT 26µM, DT40 TDP1 CPT 18µM
COCCNC(=O)c1ccc(N2CC3CC(C2)c2cccc(=O)n2C3)c(NC(=O)c2ccc(C(C)(C)C)cc2)c1 (stereo not given)	TDP1 cell noCPT inconclusive
CCc1ccc(-c2nc(CN3CCCC(C(=O)N4CCN(c5cc(Cl)ccc5C)CC4)C3)c(C)o2)cc1 (stereo not given)	TDP1 cell noCPT 3.3µM, DT40 TDP1 CPT 6.5µM (no result: HT1080 IDH1KD tx, HT1080-NT tox, IL1B secr inh)
CCCCOCCCNC(=O)C[C@@H]1C[C@@]2(C(=O)OC)CCCCC=C2N(Cc2ccc(Cl)cc2Cl)C1=O	TDP1 cell noCPT inconclusive, DT40 TDP1 CPT inconclusive, HT1080 IDH1KD tx inconclusive, HT1080-NT tox inconclusive, IL1B secr inh -59
CC(Oc1cccnc1[N+](=O)[O-])C(=O)Nc1ccc(Cl)cn1 (stereo not given)	none
COc1ccc(-c2c(-c3ccsc3)oc3ccc(N4CCOCC4)cc23)cc1	TDP1 cell noCPT 16µM, DT40 TDP1 CPT inconclusive
Cc1ccc2nc(-c3ccc(NC(=S)NC(=O)C(C)C)cc3)sc2c1	HT1080 IDH1KD tx 1.58µM, HT1080-NT tox 2.82µM, IL1B secr inh inconclusive
CC(=O)Nc1ccc(NC(=O)CSc2nc3ccccc3nc2N2CCOCC2)cc1	none (no result: HT1080 IDH1KD tx, HT1080-NT tox, IL1B secr inh)
COc1ccc2nc(NC(=O)c3cc(=O)c4ccccc4o3)sc2c1	none (no result: HT1080 IDH1KD tx, HT1080-NT tox, IL1B secr inh)
Clc1cnc(N/N=C/c2cccs2)c(Cl)c1	TDP1 cell noCPT inconclusive
Cc1ccc(-c2ccc(CN3C(C(C)C)C(=O)N(Cc4cn(CC5CCCCC5)nn4)CCS3(=O)=O)cc2)cc1 (stereo not given)	TDP1 cell noCPT 8.2µM, DT40 TDP1 CPT 11.6µM, HT1080 IDH1KD tx inconclusive, HT1080-NT tox inconclusive
COC(=O)[C@]12CCCCC=C1N(Cc1ccc(Cl)cc1Cl)C(=O)[C@H](CC(=O)NCCC(C)C)C2	TDP1 cell noCPT 21µM, DT40 TDP1 CPT inconclusive, HT1080 IDH1KD tx inconclusive, HT1080-NT tox inconclusive, IL1B secr inh inconclusive
CCCS(=O)(=O)NC(=O)C1(C)CCCN(C(=O)c2ccccc2F)C1 (stereo not given)	IL1B secr inh -70.6
COc1cc2[nH]c(Cl)c([N+](=O)[O-])c2cc1OC	TDP1 cell noCPT 20.6µM, DT40 TDP1 CPT 20.6µM
COCCNC(=O)c1c(N)n(-c2ccccc2)c2nc3ccccc3nc12	IL1B secr inh inconclusive
Cc1ccc(OCCNC(=O)c2ccccc2F)cc1	none
COc1cccc(C(=O)NCc2cn3cccc(C)c3n2)c1	none (no result: HT1080 IDH1KD tx, HT1080-NT tox, IL1B secr inh)
CCCCCCSc1nc(O)c(C2OC(=O)c3c2ccc(OC)c3OC)c(=O)n1-c1ccccc1 (stereo not given)	none
